From PubChem BioAssay
This is a sample that favours compounds with a hit; in the whole collection about 27% have one here.
PTK2B oligo ant: antagonists of human Pyk2 oligomerization; Q14289; Q293 cells, Pyk2 FERM NanoBiT luminescence; hits give low values; z-score (the deposit names both 25 µM and 10 µM); hit rate 0.83% among 99,000;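 active = Z-score of -3 or lower, scaled per plate to the spread of control and sample wells; inactive = z-score above -3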;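 also: negative z-score means lost luminescence so less FERM oligomerization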
Target sequence (Q14289 whole entry, looked up): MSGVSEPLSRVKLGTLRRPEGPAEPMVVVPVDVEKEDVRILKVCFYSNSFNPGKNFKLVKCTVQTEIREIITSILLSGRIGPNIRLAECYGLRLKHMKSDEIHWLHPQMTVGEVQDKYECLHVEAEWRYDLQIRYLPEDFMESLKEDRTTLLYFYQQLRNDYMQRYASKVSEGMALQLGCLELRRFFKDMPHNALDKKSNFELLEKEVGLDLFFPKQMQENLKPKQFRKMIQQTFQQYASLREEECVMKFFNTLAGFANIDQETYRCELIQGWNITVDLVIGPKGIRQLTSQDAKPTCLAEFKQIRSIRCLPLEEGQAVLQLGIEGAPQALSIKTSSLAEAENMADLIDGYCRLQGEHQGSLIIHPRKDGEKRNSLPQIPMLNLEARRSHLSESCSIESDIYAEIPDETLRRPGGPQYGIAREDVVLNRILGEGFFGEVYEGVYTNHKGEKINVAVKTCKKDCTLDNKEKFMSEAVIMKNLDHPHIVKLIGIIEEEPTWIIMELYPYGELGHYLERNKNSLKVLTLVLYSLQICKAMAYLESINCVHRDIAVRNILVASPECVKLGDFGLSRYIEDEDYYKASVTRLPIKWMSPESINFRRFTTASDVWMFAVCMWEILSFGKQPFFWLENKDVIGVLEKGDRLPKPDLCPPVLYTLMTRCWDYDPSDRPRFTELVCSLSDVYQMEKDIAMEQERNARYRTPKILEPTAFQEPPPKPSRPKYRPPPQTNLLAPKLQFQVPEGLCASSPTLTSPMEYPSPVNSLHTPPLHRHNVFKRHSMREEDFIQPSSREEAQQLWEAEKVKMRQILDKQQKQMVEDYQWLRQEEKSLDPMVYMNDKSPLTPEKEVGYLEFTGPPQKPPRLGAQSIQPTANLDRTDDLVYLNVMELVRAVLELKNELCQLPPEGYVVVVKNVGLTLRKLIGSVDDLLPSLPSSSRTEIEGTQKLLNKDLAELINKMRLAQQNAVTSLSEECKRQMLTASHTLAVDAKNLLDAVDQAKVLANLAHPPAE
CYP2C9 act: activators of human CYP2C9; P11712; recombinant CYP2C9, luciferin-H conversion, luminescence; hits give high values; factor 1 = untreated enzyme, 0 = blocked; activation factor at 5 µM; hit rate 1.4% among 96,000;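 active = activation factor of 2 or more for CYP2C9 at a 5 µM dose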;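 also: 0 = sulfaphenazole-blocked wells and 1 = vehicle-only wells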
Cav32 inh: blocks human Cav3.2 T-type calcium channel. Cav3.2-expressing cells, Fluo-4 calcium fluorescence FDSS; hits give low values. B-score at 10 µM. hit rate 4% among 100,000. AID 449739;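 active = single-dose well whose peak fluorescence ratio is a statistical outlier from its plate by either plate-standardised score or position-corrected B-score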
CYP2C9 inhib: blocks human cytochrome P450 2C9 | P11712 | AID 777 | hit rate 20% among 96,000 | CYP2C9 Supersomes, luciferin-H conversion, luminescence | inhibition, % at 5 µM;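 active = blocking of liver enzyme CYP2C9 beyond about 50% at 5 µM, limit read from the data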
CYP2C19 act: activators of human cytochrome P450 2C19; P33261; recombinant CYP2C19, luciferin-H EGE luminescence; hits give high values; 0 = fully inhibited enzyme, 1 = untreated enzyme; activation factor at 5 µM; 96,000 tested, under 10 active; AID 1025;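 active = activation factor of at least 2 at 5 µM in the primary screen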;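 also: 0 = wells with 2.5 mM tranylcypromine and 1 = vehicle-only wells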
CYP2C19 inh: human CYP2C19 inhibition | CYP2C19 Supersomes, luciferin-H EGE luminescence, 30 min | inhibition, % at 5 µM | hit rate 21% among 96,000;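 active = CYP2C19 inhibition above a set limit at 5 µM in the primary screen, cut at about 50% in these data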;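 also: plate controls were negative control wells for no effect and 2.5 mM tranylcypromine positive control for full effect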
Starred values were filed as active, the others as inactive; nt = no result given.

SMILES | PTK2B oligo ant | CYP2C9 act | Cav32 inh | CYP2C9 inhib | CYP2C19 act | CYP2C19 inh
O=C(C1=C[C@H](C2CC2)C[C@H](OCCCCO)O1)N1CCOCC1 | nt | nt | 0.47 | nt | nt | nt
Clc1nc(NCc2cccnc2)nc(N2CCOCC2)n1 | 0.65 | nt | 0.41 | nt | nt | nt
O=C(NCCCN1CCOCC1)c1cc2c(s1)CSC2 | 1.6 | 1.1 | 1.5 | -11 | 0.9 | 11
O=C(c1ccc(CNc2c(NC3CCCCC3)c(=O)c2=O)cc1)N1CCc2ccccc21 | nt | 0.8 | nt | 19 | 0.9 | 5
N#Cc1c(NC(=O)CN2C(=O)c3ccccc3C2=O)oc(-c2ccccc2)c1-c1ccccc1 | -2.4 | nt | -4* | nt | nt | nt
Cc1cccc(Oc2cc(NC(=O)c3ccccc3)cc([N+](=O)[O-])c2)c1 | -2.2 | 0.7 | -2.6 | 29 | 1 | -2
O=C(Nc1ccc(Cl)cc1)N1CCN(c2ccc3nnc(-c4ccc(F)cc4)n3n2)CC1 | -0.9 | 0.4 | 0.71 | 56* | 0.6 | 40
Cc1ccc(C(=O)C2CCN(CC(=O)Nc3ccc4c(c3)OCCO4)CC2)cc1 | -0.77 | 0.4 | -0.66 | 62* | 0.8 | 23
COc1cccc(-n2nnnc2SCC(=O)NC2CCCC2)c1 | 0.1 | 2* | 1.1 | -98 | 0.6 | 44
O=C(N[C@@H](Cc1ccc(O)cc1)C(=O)O)c1ccc(C(F)(F)F)cc1 | nt | nt | 1.2 | nt | nt | nt
COCCOc1cc(Nc2nnc(C(F)(F)F)s2)c(Cl)cc1Cl | -2.7 | 0.1 | -1.8 | 92* | 0.3 | 66*
CCN1CCN(C(=O)CCc2nc3ccccc3c(=O)[nH]2)CC1 | 2.8 | 0.9 | 1 | 6 | 1 | 1
CCc1ccc(C2=Nn3c(nnc3-c3cccs3)SC2)cc1 | -2.6 | 1 | 0.035 | -4 | 1.1 | -8
COc1cc(CCCN2C(=S)NC[C@@H]2c2ccccc2)cc(OC)c1OC | nt | nt | 1.3 | nt | nt | nt
Cc1ccc(NC(=S)N2CCC(c3nc4ccccc4s3)CC2)cc1 | 0.96 | 0.4 | -1.5 | 57* | 0.7 | 32
CN1CCN(C2=C(Cl)C(=O)N(C3CCCCC3)C2=O)CC1 | -0.29 | 1 | -0.21 | 2 | 0.1 | 94*
COCCn1c(COc2cccc(OC)c2)nnc1SCC(=O)N1CCOCC1 | 0.23 | 1 | 0.091 | 3 | 1 | -2
CCCSc1nnc2n(Cc3ccccc3)c(=O)c3c4c(sc3n12)CCC4 | nt | 1.2 | nt | -18 | 1.2 | -20
O=S1(=O)CCOC[C@H](Cc2ccccc2)N1Cc1cccc(Cl)c1 | nt | nt | -0.73 | nt | nt | nt
COc1ccc(NC2=Nc3ccccc3N3C2=Nc2c(c(C)nn2-c2ccc(C)cc2)C3c2cccnc2)cc1 (centres undefined) | -2.6 | 0.4 | -0.0028 | 56* | 0.7 | 25
CCN(CC)CC(C)(C)NS(=O)(=O)c1ccc(Cl)cc1 | -0.67 | 1 | 0.58 | -2 | 0.6 | 38
O=C(O)C1CCCCC1C(=O)Nc1ccccc1Cl (centres undefined) | 0.18 | 0.5 | -1.5 | 46 | 0.4 | 64*
O=C(NC(Cc1ccccc1)c1ccc2c(c1)OCCCO2)c1ccccc1F (centres undefined) | -2 | 0.2 | -2.8 | 83* | 0.2 | 77*
Cc1ccc(C(=O)NCc2ccco2)cc1Br | -0.04 | 1.3 | -1.7 | -32 | 0.3 | 70*
CCOC(=O)C(CC)n1nc(C)n2c(cc3occc32)c1=O (centres undefined) | -0.14 | 0.3 | 0.49 | 71* | 0.9 | 12
SMILES | PTK2B oligo ant | CYP2C9 act | Cav32 inh | CYP2C9 inhib | CYP2C19 act | CYP2C19 inh
CCOC(=O)c1cccc(NC(=O)CSc2nc3ccccc3c(=O)n2CC)c1 | -0.94 | 0.5 | 0.65 | 51* | 0.9 | 8
CC1CCN(S(=O)(=O)Cc2ccccc2Cl)CC1 | -0.64 | 3.4* | -0.61 | -238 | 0 | 96*
CSc1nsc(SCC(=O)N2CCN(c3ccccc3)CC2)n1 | 0.68 | 0.2 | -1.5 | 76* | 0.3 | 73*
Cc1cc(C)n(CC2CC(=O)N(c3ccc(Cl)c(Cl)c3)C2=O)n1 (centres undefined) | -0.86 | 0.2 | 0.84 | 77* | 0 | 99*
O=C(CCn1c(=O)[nH]c2ccsc2c1=O)N(CCc1ccccc1)Cc1ccccc1 | -1 | 0.3 | -4.4* | 65* | 0.3 | 65*
Fc1ccccc1NC(=S)NN(Cc1ccccc1)c1ccccc1 | -1.2 | 0.2 | -3.3 | 82* | 0 | 95*
CC(C)(C)n1nnnc1C(c1ccc(F)cc1)N(Cc1ccc(F)cc1)Cc1ccco1 (centres undefined) | -0.07 | 0.3 | -6.3* | 65* | 0.6 | 37
O=C(c1cccc(S(=O)(=O)N2CCCC2)c1)N1CCN(c2ccccc2)CC1 | -0.28 | 0.6 | 0.28 | 43 | 0.3 | 67*
O=C(O)Cn1nc(C(F)(F)F)c2c1CCC2 | 1.2 | 1.2 | -0.71 | -20 | 0.8 | 21
COc1ccc(CCNC(=O)c2cc(-c3cc(C)ccc3O)n[nH]2)cc1OC | 0.02 | 0.2 | -2.4 | 80* | 0.6 | 36
Cc1nn2c(c1-c1ccc(Cl)cc1)N=C(c1ccco1)CC2c1ccccc1 (centres undefined) | -0.35 | 0.3 | -2.8 | 73* | 0.8 | 25
Cc1cc(NS(=O)(=O)c2ccccc2)n(-c2ccccc2)n1 | -0.28 | 0.1 | -0.39 | 86* | 1 | 4
Cc1ncc(S(=O)(=O)c2ccccc2)c(-c2ccc(Cl)cc2Cl)n1 | 0.04 | 1 | -2.3 | 2 | 0.3 | 73*
Clc1ccc(CSCCc2ccncc2)cc1 | -0.63 | 0 | nt | 100* | 0 | 100*
COc1ccc(C2CC(c3ccccc3)Nc3nc(N)nn32)cc1 (centres undefined) | 0.17 | 1 | 0.062 | 2 | 0.9 | 9
Nc1nc(-c2ccccc2)cs1 | -0.09 | 1.1 | 1.7 | -6 | 1 | 4
CCN(CC)S(=O)(=O)c1cccc2c(N(C)C)cccc12 | -1.4 | 1.3 | -2.8 | -34 | 0.4 | 57*
CCCCS(=O)(=O)/C=C\C=C/S(=O)(=O)CCCC | 0.13 | 0.9 | nt | 10 | 0.9 | 14
Cn1nc(-c2ccc(Cl)cc2)c2cc(C(=O)NCCCN3CCCC3)sc21 | nt | 1 | -0.2 | -3 | 1.1 | -6
CN1CCN(S(=O)(=O)c2ccc(Cc3ccc(S(=O)(=O)N4CCN(C)CC4)cc3)cc2)CC1 | 1 | 0.9 | 1.1 | 14 | 0.8 | 15
COc1ccc2c(c1)c(=O)oc1cc(OCC(=O)N3CCc4ccccc4C3)ccc12 | 1.8 | 0.4 | -3.3 | 61* | 0.6 | 40
CCOCCCn1c(SCC(=O)NC(C)C)nc2ccccc2c1=O | 1.1 | 0.5 | 1.1 | 45 | 0.5 | 45
CCOC(=O)c1ccc(NC(=O)Cn2nnc3ccccc32)cc1 | 0.19 | 0.9 | 0.035 | 11 | 1 | -3
Cc1cc(-n2c(C)cc(C(=O)COc3ccc4ccc(=O)oc4c3)c2C)no1 | -0.48 | 0.9 | -1.7 | 10 | 0.9 | 9
CCCC(=O)N=C1SC2CS(=O)(=O)CC2N1c1ccc(CC)cc1 (centres undefined) | -0.15 | 0.9 | nt | 10 | 1 | -3
COCc1cc(C)nc(SCC(=O)Nc2ccccc2C)c1C#N | -1.1 | 0.7 | 0.0073 | 28 | 0.1 | 94*
